Structures are written as SMILES. In all, about 5,400 compounds went through this assay and about 190 (3.5%) showed an effect of 50% or more. This excerpt belongs to a sample that is enriched for strong results. Starred links: 1 amine or outer side, 2 acyl side, 3 side chain; linkers in the order of their positions; H or OH if unused. Positions of bridges follow the written chain, without caps; N, C: chain ends. Non-standard residues stand in square brackets, D forms with d. Residues, ends and D or L forms follow the SMILES beside them. *: point of attachment. X5 = NC1=N[C@@H](O)C[C@H]([C@H](N[*:1])C(=O)[*:2])N1; ΔAla(Z-3-ureido) = NC(=O)N/C=C(\N)C(=O)O; β3hOrn = NCCC[C@H](N)CC(=O)*; Dap = NC[C@H](N)C(=O)O

The assay has as its system Vero-E6. Nature of the assay: primary screen, phospholipidosis by LipidTOX staining; higher = more effect of the substance. The note with it: 10 µM. In short, it runs like this:
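Single-concentration screen at 10 μM, with DMSO 0.1 v/v % and amiodarone 10 μM as controls. Read-out is LipidTOX Red phospholipid staining, which tolerates aldehyde fixation, in Vero-E6 cells.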
Turning to `C=CCN1CC[C@@]2(C)c3cc(O)ccc3C[C@H]1[C@H]2C`, the result_ITMP is -0.02%. Regarding `COc1ccc2cccc(N3CCN(CCNC(=O)c4ccc(F)cc4)CC3)c2c1`, the result_ITMP is recorded as 14%. For `NC1(c2ccc(-c3nc4ccn5c(=O)[nH]nc5c4cc3-c3ccccc3)cc2)CCC1` the value was 87.1%.

On to `CCN1CCC(n2cc(CNc3cc(Cl)c4ncc(C#N)c(Nc5ccc(F)c(Cl)c5)c4c3)nn2)CC1`, for which the result_ITMP stood at 9.34%. Under `Cc1cc(-c2ccc(/N=N/c3ccc4c(S(=O)(=O)[O-])cc(S(=O)(=O)[O-])c(N)c4c3O)c(C)c2)ccc1/N=N/c1ccc2c(S(=O)(=O)[O-])cc(S(=O)(=O)[O-])c(N)c2c1O` stands 10.1%. Under `Cc1onc(-c2ccccc2Cl)c1C(=O)N[C@@H]1C(=O)N2[C@@H]1SC(C)(C)[C@@H]2C(=O)[O-]` stands 4.56%. Under `CN1C2CC(O)[C@H]1C[C@@H](OC(=O)[C@H](CO)c1ccccc1)C2` (mixture of isomers) stands -3.11%; under `CCCC1(CCC)CCC2(CCN(CCCN(CC)CC)C2)CC1`, 109%. On to `CC[C@H]1[C@@H](O)[C@@H]2[C@H](CC[C@]3(C)[C@@H]([C@H](C)CCC(=O)O)CC[C@@H]23)[C@@]2(C)CC[C@@H](O)C[C@@H]12`, for which the result_ITMP is given as -0.78%.

As for `CN1CCC(=C2c3ccccc3Sc3ccccc32)CC1`, the result_ITMP is on record as 44.9%. For `COc1ccc(CNCc2cccc3ccccc23)cc1` the value was 11.4%; for `N[C@@H](Cc1ccc(I)cc1)C(=O)O`, -0.07%. Under `O=C([O-])CCC/C=C\C[C@@H]1[C@@H](/C=C/[C@@H](O)COc2cccc(Cl)c2)[C@H](O)C[C@@H]1O` (racemic) stands -1.06%; under `CCCC[C@H](NC(C)=O)C(=O)N[C@H]1CC(=O)NCCCC[C@@H](C(=O)O)NC(=O)[C@H](Cc2c[nH]c3ccccc23)NC(=O)[C@H](CCCNC(=N)N)NC(=O)[C@@H](Cc2ccccc2)NC(=O)[C@H](Cc2cnc[nH]2)NC1=O`, -3.41%; under `COC(=O)[C@]12CCC(C)(C)C[C@H]1[C@H]1C(=O)C=C3[C@@]4(C)C=C(C#N)C(=O)C(C)(C)[C@@H]4CC[C@@]3(C)[C@]1(C)CC2`, -10.9%.

`CCCC(CCC)C(=O)NCC(N)=O`: the result_ITMP was -5.65%. Consider `CC(=O)CC(=O)[O-]`, for which the result_ITMP is given as 1.77%. For `O=C(c1ccc(F)c(F)c1Nc1ccc(I)cc1F)N1CC(O)([C@@H]2CCCCN2)C1` the value was 78.8%; for `CCCC(=O)[O-]`, -6.95%; for `COc1ccc(NC(=O)c2ccc(-c3ccc(-c4noc(C)n4)cc3C)cc2)cc1N1CCN(C)CC1`, 142%. For `N#Cc1cc(CN2CCC(Nc3ncnc4sc(Cl)cc34)CC2)ccc1F`, the result_ITMP is 18.7%. For `c1cc(OCCN2CCCCC2)cc(-c2n[nH]c3ccc(-c4ncn[nH]4)cc23)c1` the value was -0.52%; for `COc1cccc([C@@H](C)NCCCc2ccccc2Cl)c1`, 70.1%. For `CN1CCN(c2ccc(OC(F)(F)F)c(Nc3ncc4c(n3)-c3c(c(C(N)=O)nn3CCO)CC4)c2)CC1`, the result_ITMP turned out to be -0.49%. Regarding `O=C1NC(c2ccccc2)(c2ccccc2)C(=O)N1COP(=O)([O-])[O-]`, the result_ITMP is -0.37%. For `CC(C)c1cc2c(cc1S(=O)(=O)O)[C@@]1(C)CCC[C@@](C)(C(=O)O)[C@@H]1CC2` the value was -4.65%; for `O=C(O)Cc1ccc(OCc2ccccc2)c(Cl)c1`, 2.22%; for `COc1ccc(CCN)cc1OC`, -4.61%. For the compound `Cc1ccc(C(=O)Nc2ccc(CN3CCN(C)CC3)c(C(F)(F)F)c2)cc1C#Cc1cnc2[nH]ncc2c1`, the result_ITMP is 6.57%. Take `COc1ccc(CCN(C)CCc2ccc(OC)c(OC)c2)cc1OC`: the result_ITMP is listed as -1.15%.

On to `C[C@H](N)Cn1ccc2cc(F)c(Cl)cc21`, for which the result_ITMP is 50.7%.

On to `CN1C[C@@H]2c3ccccc3Oc3ccc(Cl)cc3[C@H]2C1.CN1C[C@H]2c3ccccc3Oc3ccc(Cl)cc3[C@@H]2C1`, for which the result_ITMP came to 65.2%.

`CC(C)c1ccc(C(=O)c2cccs2)c(SCCCCCCCCN(C)C)n1`: the result_ITMP turned out to be 77%. For `C=C1/C(=C\C=C2/CCC[C@]3(C)[C@@H]([C@H](C)/C=C/[C@H](C)C(C)(C)O)CC[C@@H]23)C[C@@H](O)C[C@@H]1O` the value was -2.3%. Consider `O=C(O)[C@@H](S)[C@@H](S)C(=O)O`, for which the result_ITMP was -5.93%. Under `CNCCCC1(c2ccccc2)OC(C)(C)c2ccccc21` (stereo not shown) stands 29.5%; under `Cc1cc2c(cc1CC(=O)c1sccc1S(=O)(=O)[N-]c1onc(C)c1Cl)OCO2`, -1.86%.

Consider `Cc1cc2c(s1)Nc1ccccc1N=C2N1CCN(C)CC1`, for which the result_ITMP was -8.9%. On to `COc1cc2ncnc(Nc3ccc(F)c(Cl)c3)c2cc1OCCCN1CCOCC1`, for which the result_ITMP is listed as -1.05%. In the case of `CCN(CC)CCCCNc1ncc2cc(-c3c(Cl)cccc3Cl)c(NC(=O)NC(C)(C)C)nc2n1`, the result_ITMP is 69.2%. For the compound `CN1[C@@H]2CC[C@H]1C[C@@H](OC(=O)N1Cc3ccccc3NC1=O)C2`, the result_ITMP was -1.56%. Under `C#C[C@]1(O)CC[C@H]2[C@@H]3CCC4=CC(=O)CC[C@@H]4C3CC[C@@]21CC` (stereo partly shown) stands -2.07%; under `NCCC[C@H](N)CC(=O)N[C@H]1CNC(=O)[C@H]([C@H]2C[C@H](O)N=C(N)N2)NC(=O)/C(=C/NC(N)=O)NC(=O)[C@H](CO)NC(=O)[C@H](CO)NC1=O` (β3hOrn-[Dap]SS[ΔAla(Z-3-ureido)][X5]; lactam 1-C), -3.72%; under `N[C@H]1CC[C@H](N[C@@H]2C[C@H]2c2ccccc2)CC1`, 65.7%. For `CC(CC(C(N)=O)(c1ccccc1)c1ccccc1)N(C)C` (stereo not shown) the value was -2.3%. In the case of `C[C@@H](Oc1cc(-c2cnn(C3CCNCC3)c2)cnc1N)c1c(Cl)ccc(F)c1Cl`, the result_ITMP is 75%. For `COc1ccc(-c2ccc3c(N4CCOCC4)nc(N4C[C@@H](C)O[C@@H](C)C4)nc3n2)cc1CO` the value was 1.47%; for `Nc1ccc(S(=O)(=O)[O-])cc1`, -6.57%. For `CCCNCC(O)COc1ccccc1C(=O)CCc1ccccc1` (stereo not shown), the result_ITMP was found to be 86.6%.

In the case of `CCCCC(CC)CCC(CC(C)C)OS(=O)(=O)[O-]` (stereo not shown), the result_ITMP turned out to be -1.42%. In the case of `CN1C2C[C@H](OC(=O)[C@H](CO)c3ccccc3)C[C@H]1[C@H]1OC21` (stereo partly shown), the result_ITMP is recorded as -1.02%. Under `CC(C)CCN1c2nc(Nc3cc(F)c(O)c(F)c3)ncc2N(C)C(=O)C1C` (stereo not shown) stands 17.5%.
